{"source": "PubChem BioAssay AID1347418", "about": "(Sanford-Burnham Center for Chemical Genomics, 2020)", "note": "In all, about 1,300 compounds went through this assay and about 750 (58%) were called active. Some of the results follow. Unmarked numbers belong to inactive results."}
{"target": "Sulfhydryl oxidase 1 (Homo sapiens) (UniProt O00391)", "sequence (O00391 whole entry, looked up)": "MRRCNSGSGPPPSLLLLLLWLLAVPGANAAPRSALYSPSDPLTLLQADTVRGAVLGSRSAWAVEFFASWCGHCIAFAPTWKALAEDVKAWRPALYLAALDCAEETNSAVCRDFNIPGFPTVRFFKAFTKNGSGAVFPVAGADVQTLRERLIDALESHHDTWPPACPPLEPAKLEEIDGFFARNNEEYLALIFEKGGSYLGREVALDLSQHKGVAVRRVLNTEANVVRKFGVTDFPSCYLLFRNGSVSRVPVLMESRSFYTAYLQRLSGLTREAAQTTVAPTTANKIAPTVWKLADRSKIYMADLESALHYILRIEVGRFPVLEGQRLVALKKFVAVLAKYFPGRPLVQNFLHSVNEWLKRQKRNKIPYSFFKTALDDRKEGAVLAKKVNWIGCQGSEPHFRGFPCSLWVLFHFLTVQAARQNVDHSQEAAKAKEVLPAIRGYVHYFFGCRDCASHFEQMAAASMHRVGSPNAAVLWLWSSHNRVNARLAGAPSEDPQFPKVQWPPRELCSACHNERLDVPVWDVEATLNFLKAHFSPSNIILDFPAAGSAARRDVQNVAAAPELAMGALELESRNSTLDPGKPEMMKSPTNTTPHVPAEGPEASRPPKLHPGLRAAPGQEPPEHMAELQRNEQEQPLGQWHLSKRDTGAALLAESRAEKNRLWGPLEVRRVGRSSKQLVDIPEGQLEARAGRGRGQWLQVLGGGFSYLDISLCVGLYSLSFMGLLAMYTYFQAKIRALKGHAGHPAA", "assay": "QSOX1 enzyme inhibitors, primary screen, biochemical, ROS-Glo H2O2 luminescence, HTS (AID 1347418)", "conditions": "recombinant QSOX1, ROS-Glo H2O2 luminescence; at 12.5 µM; hits give high values; active = any value above zero"}
{"smiles": "O=C1/C(=C/c2ccsc2)CC/C1=C\\c1cccs1", "inhibition": "3.3% (active)"}
{"smiles": "CCCCC#Cc1nc(NC)c2ncn([C@@H]3O[C@H](CO)C(O)[C@@H]3O)c2n1", "note": "(some centres undefined)", "inhibition": "-4.5%"}
{"smiles": "Cc1nc(N=NC2=[C+]C3=C(C=C([N+](=O)[O-])[C+]=C3S(=O)(=O)[O-])C(S(=O)(=O)[O-])=[C+]2)c(COP(=O)([O-])O)c(C=O)c1O", "inhibition": "2.8% (active)"}
{"smiles": "N=C(N)c1ccc(OCCCCCOc2ccc(C(=N)N)cc2)cc1", "inhibition": "1.1% (active)"}
{"smiles": "NC(=O)CNCCC(c1ccccc1)c1ccccc1", "inhibition": "2.2% (active)"}
{"smiles": "NCCCNCCSP(=O)(O)O", "inhibition": "1.1% (active)"}
{"smiles": "CNc1cc(NS(=O)(=O)c2ccc(N)cc2)nc(NC)n1", "inhibition": "3.7% (active)"}
{"smiles": "COC(=O)C(N)Cc1ccc(Cl)cc1", "note": "(centres undefined)", "inhibition": "9.7% (active)"}
{"smiles": "CC(=O)Nc1nnc(S(N)(=O)=O)s1", "inhibition": "0.8% (active)"}
{"smiles": "CNC1(C)C2CCC(C2)C1(C)C", "note": "(centres undefined)", "inhibition": "-2%"}
{"smiles": "COc1cc(C(O)C(=O)O)ccc1O", "note": "(centres undefined)", "inhibition": "1.1% (active)"}
{"smiles": "NNc1nncc2ccccc12", "inhibition": "26.1% (active)"}
{"smiles": "CCCn1c(=O)[nH]c(=O)c2[nH]cnc21", "inhibition": "-1.8%"}
{"smiles": "CCc1cccc2c3c([nH]c12)C(CC)(CC(=O)O)OCC3", "note": "(centres undefined)", "inhibition": "9.9% (active)"}
{"smiles": "CN(C)CCC(c1ccc(Br)cc1)c1ccccn1", "note": "(centres undefined)", "inhibition": "0.5% (active)"}
{"smiles": "COc1ccccc1CNCCCCCCNCCCCCCCCNCCCCCCCNc1ccccc1OC", "inhibition": "1.8% (active)"}
{"smiles": "CN(C)c1cc2c(Nc3ccc4c(cnn4Cc4ccccc4)c3)ncnc2cn1", "inhibition": "-0.7%"}
{"smiles": "c1ccc(C(NCc2cccnc2)(c2ccccc2)c2ccccc2)cc1", "inhibition": "-3.5%"}
{"smiles": "CCC(=O)c1ccc2c(c1)N(CCCN(C)C)c1ccccc1S2", "inhibition": "20.9% (active)"}
{"smiles": "NC(=NCc1ccccc1)NC(=O)c1nc(Cl)c(N)nc1N", "inhibition": "4.4% (active)"}
{"smiles": "NCCCCN", "inhibition": "-2.1%"}
{"smiles": "NC(=O)c1cnccn1", "inhibition": "0.9% (active)"}
{"smiles": "N#C/C(=C\\c1ccc(-c2cc(Cl)ccc2Cl)o1)C(=O)Nc1cccc2ncccc12", "inhibition": "3.5% (active)"}
{"smiles": "NNCCc1ccccc1", "inhibition": "-0.4%"}
{"smiles": "Oc1ccc2ccccc2c1SSc1c(O)ccc2ccccc12", "inhibition": "34.9% (active)"}
{"smiles": "CNCCC(Oc1ccccc1C)c1ccccc1", "note": "(centres undefined)", "inhibition": "0%"}
{"smiles": "CC(C)(C)c1cc(/C=C(\\C#N)C(N)=S)cc(C(C)(C)C)c1O", "inhibition": "37.7% (active)"}
{"smiles": "CC(=O)C(C)=O", "inhibition": "2.1% (active)"}
{"smiles": "CCOC(=O)[C@H](CCc1ccccc1)N[C@@H](C)C(=O)N1[C@H](C(=O)O)C[C@H]2CCCC[C@@H]21", "inhibition": "2.6% (active)"}
{"smiles": "CC(=O)OCC1=C(C(=O)O)N2C(=O)[C@@H](NC(=O)Cc3cccs3)[C@H]2SC1", "inhibition": "1% (active)"}
{"smiles": "OCc1cc(C(O)CNCCCCCCOCCCCc2ccccc2)ccc1O", "note": "(centres undefined)", "inhibition": "12.5% (active)"}
{"smiles": "NC(=Nc1ccccc1)NC(=O)c1nc(Cl)c(N)nc1N", "inhibition": "-0.3%"}
{"smiles": "CN1Cc2c(N)cccc2C(c2ccccc2)C1", "note": "(centres undefined)", "inhibition": "5.3% (active)"}
{"smiles": "CC(C)ON([C@@H](C(=O)NO)C(C)C)S(=O)(=O)c1ccc(-c2ccccc2)cc1", "inhibition": "8.9% (active)"}
{"smiles": "COc1ccccc1OCCNCC(O)COc1cccc2[nH]c3ccccc3c12", "note": "(centres undefined)", "inhibition": "1.9% (active)"}
{"smiles": "NC(Cc1cccc(-c2ccccc2CP(=O)(O)O)c1)C(=O)O", "note": "(centres undefined)", "inhibition": "-2%"}
{"smiles": "CCCn1c(=O)c(C)cn2nc(N)nc12", "inhibition": "4.5% (active)"}
{"smiles": "OCCN1CCN(CCCN2c3ccccc3C=Cc3ccccc32)CC1", "inhibition": "6.4% (active)"}
{"smiles": "Cc1ccc2nc(CN(CCN(Cc3nc4ccc(C)cc4[nH]3)Cc3nc4ccc(C)cc4[nH]3)Cc3nc4ccc(C)cc4[nH]3)[nH]c2c1", "inhibition": "-0.7%"}
{"smiles": "CN(C)c1nc2c(Br)c(Br)c(Br)c(Br)c2[nH]1", "inhibition": "7% (active)"}
{"smiles": "CC(C)(C)NCC(O)c1ccc(O)c(CO)c1", "note": "(centres undefined)", "inhibition": "5.3% (active)"}
{"smiles": "C=C1C[C@@]23CC[C@H]4[C@@](C)(CCC[C@@]4(C)C(=O)O)[C@@H]2CC[C@]1(O)C3", "inhibition": "-3.8%"}
{"smiles": "COc1cc2c(cc1OC)C1CC(=O)C(CC(C)C)CN1CC2", "note": "(centres undefined)", "inhibition": "2.6% (active)"}
{"smiles": "CCCCCCCC/C=C\\CCCCCCCC(=O)NCCO", "inhibition": "6.9% (active)"}
{"smiles": "Cc1cc(Cn2cnc3c2C[C@@H](C(=O)O)N(C(=O)C(c2ccccc2)c2ccccc2)C3)ccc1N", "inhibition": "0%"}
{"smiles": "O=C(O)Cc1c[nH]c2ccc(O)cc12", "inhibition": "15.6% (active)"}
{"smiles": "Fc1ccc(C(c2ccc(F)cc2)N2CCN(C/C=C/c3ccccc3)CC2)cc1", "inhibition": "0.4% (active)"}
{"smiles": "COc1ccc(Cc2nccc3cc(OC)c(OC)cc23)cc1OC", "inhibition": "3.3% (active)"}
{"smiles": "N[C@H](C(=O)O)[C@H]1C[C@@H]1C(=O)O", "inhibition": "0.2% (active)"}
{"smiles": "CCC(NC(C)C)C(O)c1ccc(O)c(O)c1", "note": "(centres undefined)", "inhibition": "6.4% (active)"}
{"smiles": "O=C(O)CCc1nc(-c2ccccc2)c(-c2ccccc2)o1", "inhibition": "3.2% (active)"}
{"smiles": "Cn1c(=O)c2[nH]cnc2n(C)c1=O", "inhibition": "2.2% (active)"}
{"smiles": "CCN(CC)CC(=O)Nc1c(C)cccc1C", "inhibition": "-1.3%"}
{"smiles": "C=CCc1cccc(/C=N/NC(=O)CN2CCN(Cc3ccccc3)CC2)c1O", "inhibition": "-3.2%"}
{"smiles": "O=P(O)(O)C(Cl)(Cl)P(=O)(O)O", "inhibition": "5.2% (active)"}
{"smiles": "NC(N)=NCCC[C@H](N)C(=O)O", "inhibition": "6% (active)"}
{"smiles": "Nc1ncnc2c1ncn2C1CCCC1", "inhibition": "-9.6%"}
{"smiles": "CCCCS(=N)(=O)CC[C@H](N)C(=O)O", "note": "(some centres undefined)", "inhibition": "2.8% (active)"}
{"smiles": "CN(C)CCC=C1c2ccccc2CCc2ccccc21", "inhibition": "-4.4%"}
{"smiles": "CN[C@H](CC(C)C)C(=O)N[C@H]1C(=O)N[C@@H](CC(N)=O)C(=O)N[C@H]2C(=O)N[C@H]3C(=O)N[C@H](C(=O)N[C@H](C(=O)O)c4cc(O)cc(O)c4-c4cc3ccc4O)[C@H](O)c3ccc(c(Cl)c3)Oc3cc2cc(c3O[C@@H]2O[C@H](CO)[C@@H](O)[C@H](O)[C@H]2O[C@H]2C[C@](C)(N)[C@H](O)[C@H](C)O2)Oc2ccc(cc2Cl)[C@H]1O", "inhibition": "3.1% (active)"}
{"smiles": "CN(C)CCCO[C@@H]1[C@H]2OC(C)(C)O[C@H]2O[C@@H]1C(O)CO", "note": "(some centres undefined)", "inhibition": "1.3% (active)"}
{"smiles": "O[Si](CCCN1CCCCC1)(c1ccc(F)cc1)C1CCCCC1", "note": "(centres undefined)", "inhibition": "-3.8%"}
{"smiles": "Cc1cccc(C2CN(C)CCc3c2cc(O)c(O)c3Cl)c1", "note": "(centres undefined)", "inhibition": "25% (active)"}
{"smiles": "COc1ccccc1N1CCN(CCCCNC(=O)c2ccc3ccccc3c2)CC1", "inhibition": "12.2% (active)"}
{"smiles": "C#C[C@]1(O)CC[C@H]2[C@@H]3CCC4=Cc5oncc5CC4(C)[C@H]3CCC21C", "note": "(some centres undefined)", "inhibition": "3.6% (active)"}
{"smiles": "CSc1ccc(C(=O)c2[nH]c(=O)[nH]c2C)cc1", "inhibition": "-1.7%"}
{"smiles": "CN1CCN(C2=Nc3cc(Cl)ccc3Nc3ccccc32)CC1", "inhibition": "22.2% (active)"}
{"smiles": "CCN1CCC[C@H]1CNC(=O)c1c(O)c(Cl)cc(Cl)c1OC", "inhibition": "2.3% (active)"}
{"smiles": "CC1=C(C)C(=O)C(CCCCC#CCCCC#CCO)=C(C)C1=O", "inhibition": "5.7% (active)"}
